From PubChem BioAssay AID434958 (Southern Research Specialized Biocontainment Screening …, 2010) come the findings set out here.

What is called viability is a read-out of living cells in per cent, often relative to untreated cells.

Out of some 1,200 compounds screened, about 400 (33%) were called active. How the calls were made is not given here. Not all results are given here. Measured potencies and affinities stand elsewhere.

This assay is described as follows: mammalian cell cytotoxicity, dose response, cytotoxicity control (AID 434958).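 Further: cells exposed to compound for 72 hours before readout.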 Conditions: cytotoxicity counter-screen; series mostly up to 40 µM; viability: at the top concentration.
Take `CCOC(=O)COc1ccc2nsnc2c1`: the “viability” value was 105% (inactive).
`CN(C)c1ccc(N=Nc2cccc3ccoc23)cc1`: the “viability” value was 89.5% (inactive).
With `N#C/C(C(=O)NCc1ccco1)=C1/SC=C(c2ccccc2)N1c1ccccc1` the figure was 92% (inactive); with `CCOc1ccc(-c2nc(-c3ccccc3C)no2)cc1`, 96.4% (inactive); with `COc1cc(NC(=S)NC(=O)c2ccco2)ccc1NC(=O)C(C)C`, 96.5% (inactive).
In the case of `Cc1n[nH]c(C)c1CCCOc1ccccc1`, the “viability” value is 98.6% (inactive).
As for `COc1cc(NC(=O)c2ccccc2)c(OC)cc1NC(=O)CN1CCOCC1`, the “viability” value is 112% (inactive).
For `COc1ccc(C(=O)CN(C(=O)c2ccc(Cl)cc2)N2C(=O)c3ccccc3C2=O)cc1`, the “viability” value was 98.5% (inactive).
In the case of `COc1cc(NC(=O)c2ccccc2Cl)ccc1NC(=O)c1ccco1`, the “viability” value was 91.6% (inactive).
In the case of `O=C(CN1CCN(S(=O)(=O)c2ccc(F)cc2)CC1)Nc1ccc2c(c1)OCCO2` it was 97.2% (inactive); in that of `O=c1[nH]c(CSc2nnc3ccccn23)nc2ccccc12`, 104% (inactive); in that of `O=C(CCN1C(=O)/C(=C/c2ccccc2F)SC1=S)Nc1ccccn1`, 103% (inactive).
For `Cc1ccc(C(=O)NN2C(=O)/C(=C/c3cccn3C)SC2=S)cc1`, the “viability” value is 97.2% (inactive).
Regarding `CN(c1ccc(OCC(=O)Nc2ccc3[nH]c(=O)[nH]c3c2)cc1)S(=O)(=O)c1ccc(Cl)cc1`, the “viability” value was 106% (inactive).
Turning to `CCN1C(=O)C(O)(CC(=O)c2ccc(-n3cccc3)cc2)c2ccccc21` (stereo not given), the “viability” value was 95.4% (inactive).
For `NC(=O)Nc1ccc(C(=O)OCC(=O)Nc2ccc(Cl)cn2)cc1`, the “viability” value is 103% (inactive).
As to `O=C(Cn1ncc2c3ccccc3n(Cc3ccccc3F)c2c1=O)NCCCN1CCCC1=O`, the “viability” value is 84.4% (inactive).
With `CSc1nc(-c2ccc(Cl)cc2)nn1S(=O)(=O)c1ccccc1` the figure was 89.6% (inactive); with `Cc1cccc(N2CCN(CC3CCCCC3)CC2)c1C`, 102% (inactive).
With `CCOC(=O)Cc1nc2ccccc2[nH]1`, the “viability” value was 107% (inactive).
With `COc1ccc(CNC(=O)c2sc3nc4c(c(C(F)(F)F)c3c2N)CCC4)cc1` the figure was 94.8% (inactive); with `CCOC(=O)c1[nH]c2ccccc2c1NC(=O)Nc1ccc(OC)cc1`, 97.4% (inactive); with `O=C(O)CSc1ncnc2c1sc1nc(-c3ccccc3)c3c(c12)CCC3`, 91.9% (inactive).
In the case of `CC(C)(C)c1ccc(C(=O)Oc2ccc3c(c2)OCC3=O)cc1` it was 86.2% (inactive).
With `CS/C(N)=N/N=C/c1cc(Br)cc(Br)c1O` the figure was 96.2% (inactive).
Consider `CCOC(=O)N1CCN(C(=O)CSc2nnc(-c3ccccc3OC)o2)CC1`, for which the “viability” value is 96.8% (inactive).
With `O=C(N/N=C/c1cccc(NC(=O)c2ccc(Cl)cc2)c1)c1cccc(O)c1` the figure was 88.1% (inactive); with `NNC(=O)c1cccc(O)c1`, 103% (inactive).
With `Cc1cc(C2C(=O)c3ccccc3C2=O)c(C)c(C)c1C` the figure was 90.2% (inactive).
Turning to `CCOC(=O)c1ccc(-c2ccc(C=O)o2)cc1`, the “viability” value was 99.5% (inactive).
With `CCCCNC(=O)/C(=C/c1ccccc1)NC(C)=O` the figure was 106% (inactive); with `COc1ccc([C@H]2CC(=O)C=C(/C=C/c3ccccc3)C2)cc1OC`, 82% (inactive); with `NS(=O)(=O)c1cccnc1Nc1c(Cl)cccc1Cl`, 103% (inactive).
On to `COCCSc1nc2sc3c(c2c(=O)n1-c1ccccc1)CCN(C)C3`, for which the “viability” value is 98.3% (inactive).
Turning to `CCOC(=O)C1CCCN(c2ccc(NC(=O)c3snc4c(=O)[nH]cnc34)cc2)C1` (stereo not given), the “viability” value is 103% (inactive).
With `O=C(COC(=O)c1ccc([N+](=O)[O-])s1)NCc1ccccc1` the figure was 97.2% (inactive); with `Cc1ccsc1C(=O)NNC(=O)c1csc(N2CCOCC2)n1`, 102% (inactive).
With `COc1cc(/C=C/C(=O)NC(C)(C)C)ccc1OCc1ccccc1`, the “viability” value was 91.2% (inactive).
With `COc1ccc(/C=C/C(=O)N(C(C)C)C(C)C)cc1Br` the figure was 97% (inactive).
Regarding `COc1ccc2ccccc2c1/C=N/NC(=O)c1cccc(Br)c1`, the “viability” value is 82.7% (inactive).
With `COC(=O)c1ccc(/C=N/NC(=O)c2cccc(F)c2)cc1` the figure was 94.4% (inactive); with `CC1(C)CC(=O)c2cc(C(=O)NCc3ccco3)c(=O)n(-c3ccccc3)c2C1`, 96.6% (inactive); with `CCC1(c2ccc(Cl)cc2)NC(=S)N(c2ccc(C)cc2)N1` (stereo not given), 95.2% (inactive).
`CC(=O)NC(=S)Nc1ccc(NC(=O)c2cccnc2Cl)cc1`: the “viability” value is 95.4% (inactive).
With `CCCCN=C1CC(C)(C)CC(=O)/C1=C(/O)CCC` the figure was 101% (inactive); with `CCOC(=O)c1c(C)[nH]c(C(=O)COC(=O)CCC2CCCC2)c1C`, 105% (inactive); with `CCc1cc2c(=O)oc(-c3ccccc3F)nc2s1`, 104% (inactive).
In the case of `CCOc1ccc2nc(SC3CC(=O)N(c4cccc(OC)c4)C3=O)sc2c1` (stereo not given), the “viability” value was 100% (inactive).
Take `CCCCN1C(=O)c2ccc(C(=O)Nc3cccc(C)c3C)cc2C1=O`: the “viability” value is 98.7% (inactive).
On to `CCOC(=O)c1nc(N2CCN(C(=O)OCC)CC2)c2c3c(sc2n1)CCCC3`, for which the “viability” value was 86.8% (inactive).
Turning to `CC(=O)Nc1ccc(C(=O)N(C2=NC(C)CS2)c2ccc(Cl)cc2)cc1` (stereo not given), the “viability” value is 84.4% (inactive).
Regarding `COc1ccc(C2C(C#N)=C(SCC(=O)Nc3ccc(C)cc3)NC3=C2C(=O)CC(C)(C)C3)cc1` (stereo not given), the “viability” value was 84.9% (inactive).
In the case of `CCCCNC(=O)c1onc(CSc2ccccc2CC)c1C(=O)O` it was 99.5% (inactive); in that of `CCCC(=O)Nc1ccc(NC(=S)NC(=O)c2cccs2)cc1`, 96.4% (inactive); in that of `CCCC(=O)N1CCN(c2ccc(NC(=S)NC(=O)CC)cc2)CC1`, 83.8% (inactive).
